Source: PubChem (The Scripps Research Institute Molecular Screening Center)
GPR151 activ: activators of human GPR151, primary screen, cell-based, PathHunter beta-arrestin, luminescence. G-protein coupled receptor 151 (Homo sapiens), Q8TDV0. PathHunter beta-arrestin GPR151 cells. activation, % at 11.2 µM. 650,000 tested, 1% active. AID 1508602, 2020; in the data active = activation above about 4.9%;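 note: 0% = median of compound wells and 100% = cells with positive control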
Target sequence (Q8TDV0 whole entry, looked up): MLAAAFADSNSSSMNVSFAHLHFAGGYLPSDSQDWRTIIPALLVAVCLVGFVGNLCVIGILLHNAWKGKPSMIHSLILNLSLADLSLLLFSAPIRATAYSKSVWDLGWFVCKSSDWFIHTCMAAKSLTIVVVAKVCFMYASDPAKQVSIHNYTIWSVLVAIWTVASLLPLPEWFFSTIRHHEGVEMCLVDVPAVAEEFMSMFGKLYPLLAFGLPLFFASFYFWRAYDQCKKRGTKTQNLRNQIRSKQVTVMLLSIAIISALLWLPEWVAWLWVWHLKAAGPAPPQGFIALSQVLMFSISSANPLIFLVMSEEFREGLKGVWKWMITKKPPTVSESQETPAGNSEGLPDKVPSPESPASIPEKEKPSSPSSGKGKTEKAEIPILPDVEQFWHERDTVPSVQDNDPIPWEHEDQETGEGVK
FBW7 act: FBW7 E3 ligase activators, primary screen, biochemical, AlphaScreen, human | AlphaScreen FBW7–phospho-cyclin E peptide binding, activator screen | normalized activity (activation), % at 26.1 µM | 650,000 tested, 0.13% active; in the data active = normalized activity above about 1.9%;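 note: purified mutant Fbw7 with reduced substrate affinity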
TEAD-YAP block: TEAD-YAP interaction inhibition, primary screen, TEAD-YAP interaction inhibitor project, luminescence, HEK-TIYL cells. 640,000 tested, 1.4% active. AID 1259422, 2018. TEAD-Gal4/YAP UAS-luciferase luminescence. inhibition, % at 9.12 µM; in the data active = inhibition above about 32%;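 note: 0% = median of test compound wells and 100% = reference inhibitor wells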
MITF inh: MITF inhibitors, primary screen, biochemical, AlphaScreen, human; AID 1259374, 2018; Microphthalmia-associated transcription factor (Homo sapiens), O75030; AlphaScreen MITF homodimerization, bead proximity signal; 650,000 tested, 0.91% active; inhibition, % at 2.6 µM; in the data active = inhibition above about 50%;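 note: 0% = vehicle wells with protein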
GPR151 confirm: GPR151 activators, triplicate retest, confirmation, cell-based, PathHunter beta-arrestin, luminescence; shares compounds with GPR151 activ; GPR151 PathHunter beta-arrestin cells, 90 min; % of EA-reagent control over plate median; activation, % at 11.2 µM; 6,700 tested, under 10 active;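 active = mean percent activation across replicates above the confirmation screen cutoff of 4.91%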
GPR119 ag: GPR119 activators in beta-arrestin cells, counter-screen for GPR151 activator project, cell-based, PathHunter beta-arrestin, luminescence, triplicate. 90 min; 0 = compound-well median, 100 = enzyme-acceptor control. activation, % at 11.2 µM. 6,700 tested, 0.3% active. shares compounds with GPR151 activ;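 active = mean percent activation in the counterscreen above 29.09%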;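 note: counterscreen on off-target GPR119 to flag nonselective hits from the GPR151 activator screen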
* hit, by the source's call; . = no result shown; ! = repeats disagree. Sampled rows, rich in hits. Any-hit rate of the full collection: about 3.4%.

SMILES | GPR151 activ | FBW7 act | TEAD-YAP block | MITF inh | GPR151 confirm | GPR119 ag
Cc1ccc(NC(=O)c2cccs2)c(N)c1 | -1.6 | -0.3 | -21.2 | 7.1 | . | .
CC(C)n1cnc2c(NC3CCN(Cc4ccccc4)CC3)nc(Nc3ccccn3)nc21 | -0.5 | 0.0 | 30.3 | 13.4 | . | .
CCOc1ccccc1NC(=O)c1cc(S(=O)(=O)NCCc2ccccc2)ccc1F | 5.0* | 0.1 | -2.6 | 11.3 | -0.5 | -15.2
O=C(OCc1ccccc1)c1cc(Cl)ccc1[N+](=O)[O-] | -1.2 | -0.2 | 5.5 | 4.1 | . | .
Cc1ccccc1CNC(=O)CN(c1cc(C(F)(F)F)ccc1Cl)S(C)(=O)=O | 0.3 | -0.2 | -16.5 | 2.9 | . | .
O=C(O)CC(NC(=O)c1cccc(Br)c1)c1ccc(F)cc1 (centres undefined) | 1.9 | 0.1 | 2.8 | 5.8 | . | .
c1ccc(OCCNc2nc(N3CCOCC3)nc3c2ncn3-c2ccccc2)cc1 | -0.5 | 0.0 | -8.3 | -2.3 | . | .
O=C(Nc1ccc(Cl)cc1)c1cnn2cccnc12 | -0.7 | 0.1 | -44.5 | 8.1 | . | .
Cc1csc(NC(=O)CSc2nnc(CSCc3ccc(F)cc3)n2C)n1 | 5.1* | 0.2 | 14.6 | -9.6 | 0.4 | 6.6
O=Cc1cccn1Cc1ccc([N+](=O)[O-])cc1 | -1.7 | -0.1 | 6.5 | 10.0 | . | .
O=C(NCC(c1ccc2c(c1)OCO2)N1CCN(c2ccccc2F)CC1)c1cnccn1 (centres undefined) | 5.5* | 0.2 | -23.2 | 15.5 | 0.8 | 5.8
O=C(/C=C\c1ccc([N+](=O)[O-])cc1)Nc1nnc(-c2cccs2)o1 | 6.7* | -0.1 | -5.0 | -5.0 | -0.7 | 0.8
Cc1cc(Nc2ccc(Oc3ccccc3)cc2)nc(Nc2cccnc2)n1 | -0.7 | 0.3 | -8.3 | 12.4 | . | .
COc1nc(-c2ccccc2Cl)nc2ccccc12 | 5.2* | 0.1 | 0.6 | 5.4 | 1.1 | -5.1
CC[C@@H]1NC(=O)[C@@H]2C[C@H](NC(=O)OCc3ccccc3)CN2C1=O | 5.8* | 0.0 | -0.5 | 7.4 | 0.6 | 7.3
COc1cc(Nc2cc(-c3ccc(C(N)=O)cc3)nc(N)n2)cc(OC)c1OC | 12.0* | 0.1 | -2.5 | 5.5 | 1.8 | -3.4
Nc1nc(-c2ccccc2)c(C(=O)c2ccccc2)s1 | 1.4 | -0.1 | 13.3 | 2.1 | . | .
CCC1=CC(C)(CC)N(Cc2ccc([N+](=O)[O-])cc2)c2ccccc21 (centres undefined) | -0.6 | -0.1 | -2.9 | 0.9 | . | .
Cc1ccc2c(c1)-c1c(cnn1CC(=O)NC1CC1)CO2 | 6.1* | 0.6 | 20.9 | 6.4 | -0.2 | -3.2
CC(c1ccccc1)c1ccc(O)c(O)c1 (centres undefined) | -2.2 | -0.5 | -4.8 | -5.6 | . | .
OC(COc1ccccc1)CN1C2=NCCN2c2ccccc21 (centres undefined) | -0.3 | -0.2 | -1.6 | -8.1 | . | .
COc1cc(=O)n2c(c1C(=O)N1CCCC1)CCN(Cc1cc(C)c(C)cc1C)CC2 | 5.2* | -0.1 | 6.2 | 7.0 | 0.6 | 9.8
O=C(CSCc1ccccc1)Nc1nnc(SCC(=O)N2CCCCC2)s1 | 0.4 | 0.0 | 4.6 | -1.1 | . | .
CCC(C)(C)n1nnnc1C(c1ccc(C)cc1)N1CCN(Cc2cccnc2)CC1 (centres undefined) | 6.4* | -0.1 | -11.8 | 4.8 | 0.3 | 10.6
Nc1cc(=O)[nH]c(SCc2cn3ccccc3n2)n1 | 5.4* | -0.1 | 0.3 | -4.0 | 0.4 | -5.3
SMILES | GPR151 activ | FBW7 act | TEAD-YAP block | MITF inh | GPR151 confirm | GPR119 ag
CCNC(=O)/C(=C\c1ccco1)NC(=O)c1ccc(C)cc1 | 2.4 | -0.2 | 4.8 | 13.8 | . | .
COCCCNC(=O)C1CCN(S(=O)(=O)c2ccc(Br)cc2)CC1 | -0.7 | 0.2 | 10.0 | 1.7 | . | .
CCCCNCc1cc(Cl)c(OCC(=O)NC(C)(C)C)c(OCC)c1 | 7.0* | 0.6 | 8.0 | -9.9 | 0.1 | 5.8
CC(=O)c1ccc(NC(=O)Nc2ccc(S(=O)(=O)N3CCCC3)cc2)cc1 | -1.0 | 0.2 | 16.8 | 9.3 | . | .
C=C(C)CN(CC)Cc1nc(-c2ccccn2)no1 | 14.4* | 0.0 | 1.9 | 6.3 | 0.1 | 0.2
Cc1ccc(NC(=O)C2C3C=CC4(O3)C2C(=O)N(CCC2=CCCCC2)C4C(=O)NC2CCCCC2)cc1Cl (centres undefined) | 5.8* | 0.0 | -0.8 | -21.9 | -0.5 | -7.7
COc1cc(OC)c(C(=O)OCC(=O)NCC(F)(F)F)cc1OC | 0.8 | 0.5 | -1.3 | -3.9 | . | .
CC1=C(C#N)C(=O)N(C)C(=O)/C1=C/c1ccc(-c2cccc(Cl)c2C)o1 | 5.0* | -0.6 | -1.4 | -12.3 | -0.5 | -6.0
COc1ccccc1CCNCc1c(C(=O)O)n(C)c2cc(C)ccc12 | 9.8* | 0.1 | 10.7 | -7.3 | 0.4 | -6.1
CC(=O)O[C@H]1CC[C@@]2(C)C(C[C@@H](OC(C)=O)[C@@]3(C)C4=CC(=O)O[C@@H](c5ccoc5)[C@]4(C)CCC23)C1(C)C (some centres undefined) | 6.5*! | 0.1 | 0.2 | 17.4 | 0.5 | 3.8
CSc1ncc(CN2CCN(CC(C)(C)C)C(CCO)C2)cn1 (centres undefined) | 5.8* | 0.0 | 1.1 | -2.4 | -0.4 | 1.7
COc1cc(-c2cnc3c(Nc4cccc(N(C)C)c4)nccn23)cc(OC)c1OC | -0.3 | -0.2 | -4.2 | -12.6 | . | .
COc1ccc(/C=N/NC(=O)c2cccc(Br)c2)cc1 | -0.3 | -0.1 | -66.0 | 2.8 | . | .
O=C(c1ccccc1NS(=O)(=O)c1ccc(Br)s1)N1CCCC1 | 5.0* | 0.0 | 2.3 | 14.8 | -1.2 | -7.2
Fc1ccc2nc(N3CCN(c4nc5ccccc5s4)CC3)sc2c1 | 14.7* | 0.1 | 2.4 | 10.0 | -0.5 | -7.0
C=CCOc1ccccc1CN1CCN(Cc2ccsc2)C(CCO)C1 (centres undefined) | 6.1* | -0.1 | 1.7 | 0.9 | -0.8 | -4.8
CCN(CC)C(=S)SCCC(=O)NC(=O)Nc1ccc(F)cc1 | 23.8* | -0.5 | 14.2 | 0.7 | -0.7 | -3.3
Cc1cc(C)n2nc(NCc3ccccc3Cl)nc2n1 | 5.1* | 0.3 | -19.6 | 14.6 | 0.8 | 4.6
NC[C@H]1O[C@H](O[C@H]2[C@H](O)[C@@H](O[C@H]3O[C@H](CO)[C@@H](O)[C@H](N)[C@H]3O)[C@H](N)C[C@@H]2N)[C@H](N)C[C@@H]1O | 23.8*! | 0.0 | 6.7 | -0.4 | 0.9 | 0.0
CC1=C(C(=O)O)N2C(=O)[C@@H](NC(=O)[C@H](N)c3ccccc3)[C@H]2SC1 | 2.7 | -0.1 | 4.6 | 6.0 | . | .
